# Results filed as inconclusive are left out. Activity calls are given as the source filed them. Calls follow the shape of the dose curve; as a rule, active = well fitted inhibition curve with a large enough effect; inconclusive = small, poorly fitted or top-dose-only effect; inactive = no such curve, though single readings can be large or run the other way.
# Test: Counterscreen qHTS for Identification of Calcium Integrin Binding Protein 1 (CIB1) Competitor
# Details: series mostly up to 114 µM; activity, negative = inhibition: at the top concentration
# Source text: Assay Provider: Ulhas P. Naik, PhD
# Sidney Kimmel Medical College
# Thomas Jefferson University, Philadelphia, PA
# Primary function of platelets is to maintain hemostasis. At the site of vascular injury, platelets adhere to adhesive proteins such as collagen and von Willebrand factor. Adherent platelets are activated and generate soluble platelet agonists such as thrombin, ADP and thromboxane A2. Following exposure of circulating platelets to these agonists, results in platelet shape change, granule secretion and activation of platelet integrin alphaIIb-beta3. Ligand binding to activated integrin alphaIIb-beta3 triggers outside-in signaling, leading to platelet aggregation, stabilization of platelet plug, and clot retraction. Upon atherosclerotic plaque rupture also causes platelet plug formation, which underlies a number of cardiovascular diseases such as myocardial infraction and stroke. A number of anti-platelet drugs such as aspirin, clopidogrel, prasugrel, vorapaxar, and eptifibatide are currently available to prevent the thrombotic complications. However, these anti-platelet agents have several limitations including inherent variability in individual responses, developing resistance, and serious bleeding side effects. For these reasons they are not suitable for long-term protection. Based on the experiences with current anti-platelet drugs, it appears that the most useful therapeutic approach is to intersect the secondary responses such as integrin outside-in signaling or recruitment of platelets by TxA2 and secreted ADP. Compounds, which can largely preserve the primary hemostatic function of platelets but inhibit secondary response will be most desired therapeutic agents for treatment of cardiovascular disease.
# CIB1 is a calcium integrin binding protein, which specifically interact with the alphaIIb subunit of integrin alphaIIb-beta3. Binding of CIB1 to alphaIIb regulates the outside-in signaling in platelets, which is needed for thrombus stabilization and thrombus growth. […] Therefore, we propose that discovery of a small molecule that can prevent the association of CIB1 and alphaIIb-beta3 will be a potential anti-platelet agent that can block the thrombus formation without undue effect on hemostasis.
# To develop fluorescence polarization (FP) assay using fluorescently labeled alphaIIb peptide and CIB1 protein. Using FP assay characterize the binding affinity, competitive inhibition, and acceptable Z factor (0.5 to1) in order to perform the HTS to identify small molecule compound that can prevent CIB1 binding to platelet integrin alphaIIb-beta3. Active compounds were re-acquired and validated using confirmatory and counterscreens (using 100 nM scrambled peptide).
# [1] Naik MU, Nigam A, Manrai P, et al. CIB1 deficiency results in impaired thrombosis: the potential role of CIB1 in outside-in signaling through integrin alpha IIb beta 3. J Thromb Haemost. 2009;7(11):1906-1914. doi:10.1111/j.1538-7836.2009.03581.
# SEQUENCE No. (1, 2, 3, etc.); […] (e.g., Cells, Incubation, Reagent, etc.); VALUE and DESCRIPTION.
# 1; Reagent; 3 uL; Protein or buffer (4/3x)
# 2; Compound; 46 nL; Control inhibitor / compound library
# 3; Time; 15 min; Room temperature incubation
# 4; Reagent; 1 uL; Fluorescent labeled peptide (4x)
# 5; Time; 1000 rpm; Centrifuge
# 6; Time; 15 min; Room temperature incubation
# 7; Detection; Ex 480/ Em 540; ViewLux Fluorescence Read
# NOTES (numbers refer to sequence above)
# 1; Protein Mixture: C1B1-GST (final concentrations of 1 uM). Buffer composition: 5 mM HEPES pH 7.4, 125 mM NaCl, 5 mM CaCl2, 0.01% Tween20.
# 2; Control Inhibitor: unlabeled peptide (final concentration range 17.4 nM to 572 uM). Compound Library final concentration range 18.3 nM to 114 uM.
# 3; Room temperature incubation.
# 4; Fluorescent Labeled Peptide: FITC-alphaIIb (final concentration of 100 nM). Sequence of Scrambled peptide: Acetyl-[…]-FITC (purity is 95.37%).
# 6; Room temperature incubation.
# […]
# % is scaled to controls: 0 for no effect and ±100 for the full control effect; potency is read from the fitted curve at half-maximal effect.
SMILES,"activity, negative = inhibition",Potency
Cc1cc(=O)oc2cc(SC3=NS(=O)(=O)c4ccccc43)ccc12,-9.31% (inactive),–
CC(C)(C)c1ccc(SC2=NS(=O)(=O)c3ccccc32)cc1,10.5% (inactive),–
Cc1ccc([S+](=O)([O-])Nc2nn3c(=O)c4ccccc4nc3s2)cc1C,28.9% (inactive),–
C[C@@H](NCc1cc2ccccc2[nH]1)c1cccc2ccccc12,-14.1% (inactive),–
O=C(O)c1ccc(-c2ccc3ncnc(NCc4nccs4)c3c2)o1,-15.8% (inactive),–
COc1ccc2nc(S(=O)Cc3ncc(C)c(OC)c3C)[nH]c2c1 (stereo not given),-29% (inactive),–
CCN(CC)C(=S)SSC(=S)N(CC)CC,–,inactive
Cc1nc(C(=O)NCC(=O)O)c(O)c2ccc(Oc3ccccc3)cc12,-3.15% (inactive),–
O=[S+]([O-])(Nc1nccs1)c1ccc(NCc2cc(Cl)cc(Br)c2O)cc1,2.31% (inactive),–
Cc1ccc(S(=O)(=O)Nc2cnccc2C(=O)Nc2nc(-c3ccc(Cl)cc3)cs2)cc1,43.7% (inactive),–
O=C(Nc1ccc(S(=O)(=O)N2CCOCC2)cc1)c1cc(Cl)ccc1NS(=O)(=O)c1ccc(Cl)s1,133% (inactive),–
CCOc1ccc(CCNC(C)=O)cc1OCC,9.35% (inactive),–
COc1ccccc1Nc1cc2ccccc2c(=O)[nH]1,–,35.5 µM (active)
Cc1ccc(C(=O)NC(c2ccco2)c2cc(Cl)c3cccnc3c2O)cc1 (stereo not given),37.6% (inactive),–
O=c1c(O)c(-c2ccc(O)c(O)c2)oc2cc(O)cc(O)c12,–,inactive
NC[C@@H](O)c1ccc(O)c(O)c1,-1.26% (inactive),–
Cc1cc(NS(=O)(=O)c2ccc(NC(=O)Cc3ccc(F)c(Cl)c3)cc2)no1,-12.5% (inactive),–
COc1cc(C(=O)NS(=O)(=O)c2ccccc2C)ccc1Cc1cn(C)c2ccc(NC(=O)OC3CCCC3)cc12,37.6% (inactive),–
O=C1c2c(O)ccc(O)c2C(=O)c2c(NCCNCCO)ccc(NCCNCCO)c21,–,20 µM (active)
Cc1ccc(S(=O)(=O)Nc2cc3c(cc2C(=O)Nc2nc(-c4ccccc4)cs2)OCO3)cc1,106% (inactive),–

SMILES,"activity, negative = inhibition",Potency
Cc1c(C)n(Cc2ccc(-c3ccccc3C(=O)O)cc2)c2ccc(C(=O)N[C@@H](C)c3ccc([N+](=O)[O-])cc3)cc12,6.01% (inactive),–
O=C1CCCC2=C1C1(CCCOC1)N=C(Nc1nc3ccccc3o1)N2 (stereo not given),-6.27% (inactive),–
COc1ccc(C(=O)Nc2nc(-c3ccccc3)cs2)c(NS(=O)(=O)c2ccc(C)cc2)c1,70.2% (inactive),–
Fc1ccc(NC(=S)Nc2nnc(-c3ccncc3)s2)cc1C(F)(F)F,27.3% (inactive),–
CN1CCc2cccc3c2[C@H]1Cc1ccc(O)c(O)c1-3,-18.5% (inactive),–
CC(OC(=O)c1ccc(S(C)(=O)=O)c([N+](=O)[O-])c1)C(=O)NC1C2CC3CC(C2)CC1C3 (stereo not given),-10.4% (inactive),–
CCc1oc2ccccc2c1C(=O)c1cc(Br)c(O)c(Br)c1,49.1% (inactive),–
NS(=O)(=O)c1ccc(Nc2nc(-c3ccccc3)cs2)cc1,–,44.7 µM (active)
O=C1CCCC2=C1C1(CCOCC1)N=C(Nc1nc3ccccc3o1)N2,7.29% (inactive),–
O=C1CCCC2=C1C(c1[nH]ncc1Cl)N=C(Nc1nc3ccccc3o1)N2 (stereo not given),-16.6% (inactive),–
Cc1ccccc1NC(=O)CN1C(=O)N/C(=C\c2cn(-c3cccc(C(=O)O)c3)cn2)C1=O,-15.3% (inactive),–
COc1ccc(NC(=O)c2[nH]c(C)c(C(C)=O)c2C)cc1[S+](=O)([O-])Nc1ccccc1C#N,-11% (inactive),–
Cc1ccc(S(=O)(=O)Nc2ccc(Br)cc2C(=O)Nc2nc(-c3ccccc3)cs2)cc1,197% (inactive),–
OCc1ccc(-c2ccc(-c3ccc(CO)s3)o2)s1,107% (inactive),–
O=C(O)Cc1ccc(CCNS(=O)(=O)c2ccc(Cl)cc2)cc1,13.6% (inactive),–
O=C(O)c1ccc(O)c2ncc(-c3n[nH]nc3-c3ccccc3)cc12,–,inactive
Oc1c(Cl)cc(Cl)c(Cl)c1Cc1c(O)c(Cl)cc(Cl)c1Cl,87.1% (inactive),–
C=Cc1c(C)c2cc3[nH]c(cc4nc(cc5nc(cc1[nH]2)C(C)=C5CCC(=O)O)C(CCC(=O)O)=C4C)c(C)c3C=C,–,25.1 µM (active)
OCCOCCN1CCN(C(c2ccccc2)c2ccc(Cl)cc2)CC1 (stereo not given),-12.4% (inactive),–
Cc1ccc(OCCn2c(CCNC(=O)c3ccsc3)nc3ccccc32)cc1,125% (inactive),–
